KKLEB cytotox – counter-screen for CF NF-kB inhibitors: cytotoxicity. KKLEB CF airway cells viability, ATPlite luminescence, overnight; stronger effect = lower value; cells stimulated with P. aeruginosa culture filtrate. activity change (cytotoxicity), % at 5 µM. 0.36% of 360,000 active. AID 602141;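 active = corrected activity change at or below -50% at 5 µM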
TWEAK Fn14 block – inhibitors of TWEAK-Fn14 interaction signaling; 2% of 360,000 active; TWEAK-stimulated Fn14 reporter cells, luciferase luminescence, 8 h; AID 1159606; inhibition, % at 10 µM; in the data active = inhibition above about 50%
CF NFkB inh – cystic fibrosis NF-kB activation inhibition | 0.86% of 360,000 active | inhibition, % at 5 µM | KKLEB NF-kB-GFP reporter, PAF-induced, GFP fluorescence overnight;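 active = at least 50% inhibition at 5 µM, scaled per plate between neutral and stimulator controls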;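 note: PAF is a Pseudomonas aeruginosa culture filtrate used as stimulus; plate controls were PAF-stimulated DMSO wells for no effect and unstimulated DMSO wells for full effect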
hiPSC survival – hiPSC single-cell survival enhancement. ATPlite luminescence; 100% = ROCK inhibitor wells, 0% = DMSO. survival enhancement, % at 20 µM. 0.044% of 360,000 active; in the data active = survival enhancement above about 18%;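 note: cells exposed to compounds for 16 hours before the ATP read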
HIF-2a inh – inhibitors of HIF-2a; 786-0 RCC cells HIF-2a reporter, luciferase luminescence, overnight; inhibition, % at 18.8 µM; 0.72% of 360,000 active; AID 624352;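 active = inhibition of the luminescence signal of 40% or more relative to plate controls, in a single-dose primary screen at 18.75 µM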
LGR2 inh – blocks bursicon-induced cAMP signaling via Drosophila LGR2 | HEK293 LGR2, CRE-luciferase, bursicon-stimulated, 4 h | inhibition, % at 9.99 µM | 0.35% of 380,000 active;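 active = drop in luminescence signal, shown as inhibition above about 50% in the replicate tests, limit read from the data, passing the limit was not always enough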;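 note: agonist challenge used bursicon conditioned medium at about half maximal strength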
Mdm2 MdmX conf – confirmation of inhibitors of human Mdm2/MdmX interaction, set 2; inhibition, % at 8 µM; SaOS-2 split-luciferase Mdm2/MdmX complementation, luminescence; AID 504601; shares compounds with HIF-2a inh; 99% of 740 active;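 active = mean inhibition of the luminescence signal across two replicates at or above 26 percent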
Target sequence (O15151 whole entry, looked up): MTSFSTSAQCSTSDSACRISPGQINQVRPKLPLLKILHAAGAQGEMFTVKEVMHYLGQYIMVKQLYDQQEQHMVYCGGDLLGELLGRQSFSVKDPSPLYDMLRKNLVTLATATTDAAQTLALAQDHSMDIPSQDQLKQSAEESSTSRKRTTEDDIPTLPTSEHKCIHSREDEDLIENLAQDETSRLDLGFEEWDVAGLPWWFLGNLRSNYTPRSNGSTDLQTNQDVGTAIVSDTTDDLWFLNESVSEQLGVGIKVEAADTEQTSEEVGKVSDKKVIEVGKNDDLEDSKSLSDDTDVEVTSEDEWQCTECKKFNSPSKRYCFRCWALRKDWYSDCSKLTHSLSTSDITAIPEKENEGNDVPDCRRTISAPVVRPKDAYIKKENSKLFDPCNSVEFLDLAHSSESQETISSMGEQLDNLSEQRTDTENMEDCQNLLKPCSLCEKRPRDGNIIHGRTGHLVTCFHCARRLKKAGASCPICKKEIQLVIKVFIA
Target sequence (Q00987 whole entry, looked up): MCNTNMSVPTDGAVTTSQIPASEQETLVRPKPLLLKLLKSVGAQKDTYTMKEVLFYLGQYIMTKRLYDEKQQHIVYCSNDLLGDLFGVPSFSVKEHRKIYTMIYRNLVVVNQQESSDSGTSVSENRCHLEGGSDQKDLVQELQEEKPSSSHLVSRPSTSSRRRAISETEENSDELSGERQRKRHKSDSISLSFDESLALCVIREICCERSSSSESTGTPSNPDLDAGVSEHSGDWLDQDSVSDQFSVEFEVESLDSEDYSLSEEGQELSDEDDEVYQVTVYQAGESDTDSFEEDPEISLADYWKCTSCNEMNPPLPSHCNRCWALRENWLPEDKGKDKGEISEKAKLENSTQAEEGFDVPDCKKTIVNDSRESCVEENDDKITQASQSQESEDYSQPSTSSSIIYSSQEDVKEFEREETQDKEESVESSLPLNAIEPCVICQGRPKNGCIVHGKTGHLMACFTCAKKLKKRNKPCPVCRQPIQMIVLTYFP
HIF-2a inh conf – HIF-2a inhibition, single concentration confirmation; inhibition, % at 18.8 µM; 56% of 1,800 active; shares compounds with HIF-2a inh; 786-0 RCC cells, HIF-2a luciferase reporter luminescence, overnight; AID 651580;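 active = mean inhibition across four replicates of at least 40 percent at the single tested concentration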
HIF-1a counter – HIF-1a inhibition counter-screen for HIF-2a hits; MiaPaCa-2 HIF-1a luciferase reporter, desferoxamine, overnight; AID 651589; 72% of 1,800 active; inhibition, % at 18.8 µM; shares compounds with HIF-2a inh;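 active = mean inhibition of the reporter signal across four replicates at the single tested dose of 50% or more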
* marks the source's active call; other numbers are inactive results. Compounds with a hit are over-represented: about 2.3% of the library has one in this group of screens.

`O=C(O)c1cccc(-c2nc3ccccc3[nH]2)c1` gave KKLEB cytotox -5, TWEAK Fn14 block 8, CF NFkB inh 1, hiPSC survival -1, HIF-2a inh 69*, LGR2 inh 94*, HIF-2a inh conf 55* and HIF-1a counter -72.
CC(C)(C)c1ccc(-c2noc(CCC(=O)NCc3ccco3)n2)cc1 was read as KKLEB cytotox -5, TWEAK Fn14 block 37, CF NFkB inh 5, hiPSC survival 0, HIF-2a inh 85*, LGR2 inh -68, HIF-2a inh conf 92* and HIF-1a counter -45.
`C=CCS(=O)(=O)c1nc2ccccc2s1` gave KKLEB cytotox -18, TWEAK Fn14 block 28, CF NFkB inh 52*, hiPSC survival 0, HIF-2a inh 88*, HIF-2a inh conf -7 and HIF-1a counter 44.
`Cc1ccc(S(=O)(=O)N(C)C[C@@H]2Oc3ccc(NS(=O)(=O)c4cn(C)cn4)cc3CC(=O)N([C@@H](C)CO)C[C@H]2C)cc1` gave LGR2 inh -5.
`Cc1ccc(OCC(O)Cn2c(=N)n(Cc3ccccc3)c3ccccc32)cc1` (stereo not drawn) gave KKLEB cytotox -21, TWEAK Fn14 block 12, CF NFkB inh 7, hiPSC survival -3 and HIF-2a inh -1.
Screening COc1ccc(NC(=O)Nc2ccc3c(c2)C(=O)N([C@@H](C)CO)C[C@@H](C)[C@@H](CN(C)Cc2ccccc2)OCCCC[C@H](C)O3)cc1 returned LGR2 inh 2.
`Cc1nn(-c2ccccc2)c(Cl)c1CN(C(=O)CCl)c1cccc2ccccc12` gave KKLEB cytotox 1, TWEAK Fn14 block 77*, CF NFkB inh 32, hiPSC survival -2, HIF-2a inh 62*, LGR2 inh 35, Mdm2 MdmX conf 103*, HIF-2a inh conf 73* and HIF-1a counter 106*.
`CO[C@@H]1CN(C)C(=O)c2ccc(NC(=O)CC(F)(F)F)cc2OC[C@@H](C)N(CC2CC2)C[C@@H]1C` gave LGR2 inh 12.
`O=C(Cn1ncc(Cl)c(Cl)c1=O)N1CCN(S(=O)(=O)c2ccc3ccccc3c2)CC1` gave KKLEB cytotox -68*, TWEAK Fn14 block 97*, CF NFkB inh 82*, hiPSC survival -1, HIF-2a inh 95*, LGR2 inh 8, Mdm2 MdmX conf 102*, HIF-2a inh conf 96* and HIF-1a counter 105*.
`CC(C)NC(=O)N(C)C[C@H]1Oc2cc(C#CC3CC3)ccc2S(=O)(=O)N([C@H](C)CO)C[C@@H]1C` gave LGR2 inh 26.
Clc1ccc(-c2nc(-c3ccncc3)no2)c(Cl)c1 was read as KKLEB cytotox -3, TWEAK Fn14 block 16, CF NFkB inh -16, hiPSC survival -1, HIF-2a inh -265 and LGR2 inh -70.
O=c1cc(C(Cl)(Cl)Cl)oc2c1ccc1ccccc12 was read as KKLEB cytotox 8, TWEAK Fn14 block 56*, CF NFkB inh 6, hiPSC survival -2, HIF-2a inh 35 and Mdm2 MdmX conf 103*.
For CCn1cc(C(=O)NC(C)C23CC4CC(CC(C4)C2)C3)cn1 (stereo not drawn) the results were KKLEB cytotox -9, TWEAK Fn14 block -8, CF NFkB inh 6, hiPSC survival 2, HIF-2a inh 19 and LGR2 inh -3.
For Cc1ccc(Oc2c(C(N)=O)cc([N+](=O)[O-])cc2[N+](=O)[O-])cc1 the results were KKLEB cytotox -95*, TWEAK Fn14 block 41, CF NFkB inh 85*, hiPSC survival 2, HIF-2a inh 94*, LGR2 inh 11, Mdm2 MdmX conf 102*, HIF-2a inh conf 74* and HIF-1a counter 102*.
O=S1(=O)C=C(Sc2nnc(-c3ccccc3)o2)c2ccccc21 was read as KKLEB cytotox -72*, TWEAK Fn14 block 103*, CF NFkB inh 97*, hiPSC survival -3, HIF-2a inh 95* and Mdm2 MdmX conf 100*.
`O=C1C(=C(I)I)c2ccccc2-c2ccccc21` gave KKLEB cytotox -100*, TWEAK Fn14 block 104*, CF NFkB inh 82*, hiPSC survival -3, HIF-2a inh 93*, LGR2 inh 103*, HIF-2a inh conf 96* and HIF-1a counter 103*.
Screening Cc1ccc(S(=O)(=O)N(C)C[C@@H]2Oc3ccc(NS(=O)(=O)c4c(C)noc4C)cc3CC(=O)N([C@@H](C)CO)C[C@@H]2C)cc1 returned LGR2 inh 0.
NNC(=O)CCN1CCCCC1 was read as KKLEB cytotox -3, TWEAK Fn14 block 86*, CF NFkB inh -3, hiPSC survival 1, HIF-2a inh 69*, LGR2 inh 4, HIF-2a inh conf 3 and HIF-1a counter -1.
`C[C@@H]1CN([C@@H](C)CO)C(=O)c2cccc(NC(=O)C3CC3)c2O[C@@H]1CN(C)S(=O)(=O)c1ccc(Cl)cc1` gave LGR2 inh -3.
`COC1(OC)C(/C=C/c2ccc(C)cc2)C(C#N)(C#N)C1(OC)OC` (stereo not drawn) gave KKLEB cytotox -11, TWEAK Fn14 block 27, CF NFkB inh 19, hiPSC survival -2, HIF-2a inh 43*, HIF-2a inh conf 7 and HIF-1a counter 65*.
`O=[N+]([O-])c1ccc(Oc2cccc(F)c2)c2ccncc12` gave KKLEB cytotox -17, TWEAK Fn14 block 33, CF NFkB inh 41, hiPSC survival -1, HIF-2a inh 47*, HIF-2a inh conf 30 and HIF-1a counter 79*.
Screening CCNC(=O)C[C@@H]1CC[C@@H]2[C@H](COc3ccc(NC(=O)NC(C)C)cc3C(=O)N2C)O1 returned LGR2 inh 10.
For CN1CCN(C(=O)C[C@H]2CC[C@H]3[C@@H](COc4ccc(NC(=O)C5CC5)cc4C(=O)N3C)O2)CC1 the results were LGR2 inh 6.
For O=C(N/N=C\c1c(O)ccc2ccccc12)c1ccc(S(=O)(=O)N2CCCCC2)cc1 the results were KKLEB cytotox -35, TWEAK Fn14 block -2, CF NFkB inh 9, hiPSC survival -1, HIF-2a inh 29, LGR2 inh 26 and Mdm2 MdmX conf 87*.
